Laboratory results reported in PubChem BioAssay (NCI).
This is part of a sample that, as a whole, favours compounds with a hit. Of some 79,000 tested, about 15% had one in any assay. A number with no mark means an inactive call. Calls of active or inactive are those of the source. No stated cut-off is given here; in the data, active means growth inhibition above about 70%; inactive means the rest.

Experiments:
[1] = NCI Yeast Anticancer Drug Screen. Data for the rad50 strain (AID 155);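 further: 0% = growth of vehicle-only cultures of the same strain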; conditions: S. cerevisiae rad50 strain growth inhibition; at 50.0 µM; active compounds read high
Summary of the method: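 A DNA repair-deficient yeast mutant serves as the test organism; compound-induced growth inhibition is calculated against vehicle-treated cells.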

[2] = NCI Yeast Anticancer Drug Screen. Data for the mec2-1 strain (AID 157); conditions: S. cerevisiae mec2-1 strain, at 50.0 µM, active compounds read high
Summary of the method: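 Cells of the genetically defined mec2-1 yeast strain are incubated with test compound. Inhibition of growth is calculated against vehicle-treated controls.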

[3] = NCI Yeast Anticancer Drug Screen. Data for the sgs1 mgt1 strain (AID 161);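 further: 0% = growth of cultures given vehicle only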; conditions: S. cerevisiae sgs1 mgt1 strain, at 50.0 µM, active compounds read high
Summary of the method: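 Genetically altered yeast, compound exposure, growth inhibition relative to vehicle.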

[4] = NCI Yeast Anticancer Drug Screen. Data for the cln2 rad14 strain (AID 165);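 further: 0% = growth equal to vehicle treated cultures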; conditions: S. cerevisiae cln2 rad14 strain, at 50.0 µM, active compounds read high
Summary of the method: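 The screen exposed genetically defined yeast (cln2 rad14) to test compounds and scored growth inhibition relative to vehicle-treated controls.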

[5] = NCI Yeast Anticancer Drug Screen. Data for the bub3 strain (AID 167); conditions: S. cerevisiae bub3 mutant strain, at 50.0 µM, active compounds read high
Summary of the method: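 Inhibition values come from growth of compound-treated mutant yeast normalised to vehicle-treated controls.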

[6] = NCI Yeast Anticancer Drug Screen. Data for the mlh1 rad18 strain (AID 175); conditions: S. cerevisiae mlh1 rad18 strain growth inhibition; at 50.0 µM; active compounds read high
Summary of the method: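 Compound-treated yeast growth, normalised to vehicle controls. Strain bears defined DNA repair mutations.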

| SMILES | growth inhibition [1] | growth inhibition [2] | growth inhibition [3] | growth inhibition [4] | growth inhibition [5] | growth inhibition [6] |
| --- | --- | --- | --- | --- | --- | --- |
| COc1ccc2c(c1)CCCN2C(N)=Nc1ccc([N+](=O)[O-])cc1 | -4.2% | -4.4% | -1.45% | -55.8% | -1.95% | -7.7% |
| Cc1cnc2[nH]c(-c3ccc(Cl)cc3)cc(=O)c2c1 | -5.65% | -21.6% | -31.9% | -31.4% | -32% | -52.1% |
| CCN(CC)CCN(CC)CCN(CC)CC | 6.7% | 5.65% | -1.75% | 3.85% | 4.1% | -0.7% |
| C#CCC(O)c1ccc(OC)c(OCc2ccccc2)c1 (configuration not stated) | -6.05% | -17.9% | 18.6% | 4.4% | 4.45% | -1.4% |
| O=S1(=O)C=CC(N/N=C\c2ccc3ccccc3n2)=C1 | 4.8% | -11.1% | -4.45% | -36.8% | 9.7% | -7.25% |
| CCCC(CCC)(C(=O)OCC)C(=O)OCC | 1.45% | 6.15% | -1.3% | -15.4% | -4.25% | 0.65% |
| Cc1ccc(/C=N/NC(=O)c2ccccc2NC(=O)c2ccccc2)cc1 | 57.4% | 80.6% (active) | 85.4% (active) | 62% | 70.8% (active) | 69.8% |
| CCOc1ccc(N=C2C=C(Nc3ccc(OCC)cc3)C(=Nc3ccc(OCC)cc3)C=C2Nc2ccc(OCC)cc2)cc1 | -17.7% | -14.5% | -24.2% | -18.4% | 2.35% | -24.5% |
| Brc1ccc[n+](CCc2ccccc2)c1 | -2.7% | 15.1% | -6.7% | 7.75% | 5.7% | 9.5% |
| Cc1cccc(C(=O)O)c1[N+](=O)[O-] | 10.4% | 1.05% | -8.25% | -8.35% | -14% | 7.1% |
| O=C(NCC(O)CNC(=O)C(F)(F)F)C(F)(F)F | 5.2% | 7.75% | 8.75% | 28.4% | 14.4% | -27.2% |
| COC(=O)c1ccc(C(=O)OC)nc1 | -7.45% | -2.1% | -0.2% | -36.6% | -25.6% | -3.55% |
| CCOC(=O)CCCCCC#N | 1.35% | -18.4% | -6.1% | -1.75% | -9.5% | -0.15% |
| NC1c2ccccc2CCc2ccccc21 | 13.6% | -13.7% | 17.6% | 3.55% | 6.8% | 6.8% |
| CCCCNC(=O)c1cc2c(cc1Cl)Sc1nccn1S2(=O)=O | -1.1% | -0.3% | 1.35% | 9.2% | 43.9% | 28.6% |
| CCOC(=O)c1cc2cc([N+](=O)[O-])ccc2[nH]1 | 10% | 9.5% | 0% | 5.65% | -7.2% | 16.4% |
| CC(C)SC(=O)C[Si](C)(C)C | -5.8% | 6.95% | -2.9% | -16.1% | 26.7% | -1.65% |
| C=C(CCCC(=C)C(N)=O)C(N)=O | -14.4% | -14.5% | -12.1% | 2.55% | -0.85% | -27.4% |
| COc1ccc(C(=O)CCN(C)C)cc1 | 15.6% | -5.85% | -7.65% | -11.3% | -7.5% | -4.6% |
| CC(=O)Nc1cc(C)cc(Br)c1 | -6.85% | -4.1% | -10.1% | 9.05% | 1.5% | -9.55% |
| O=C(CCBr)OCc1ccccc1 | -12.5% | -7.45% | 1.1% | -20.8% | -26.2% | 25% |

| SMILES | growth inhibition [1] | growth inhibition [2] | growth inhibition [3] | growth inhibition [4] | growth inhibition [5] | growth inhibition [6] |
| --- | --- | --- | --- | --- | --- | --- |
| Oc1ccccc1C=Nc1ccc(Cl)cc1 | -1.35% | 3.6% | -5.5% | -12.7% | -21.6% | 6.85% |
| O=C(O)C1C2C=CC(O2)C1C(=O)Nc1ncccn1 (configuration not stated) | -0.65% | -33.9% | -14.4% | -23.3% | -35.4% | -3.6% |
| C/C=C/C=C/c1nc(C#N)c(N)o1 | -7.6% | -2.2% | 1.55% | 12.7% | 15.3% | -3.55% |
| CCc1cc2c(cc1C(=O)/C=C\c1ccco1)C(C)(C)CCC2(C)C | 97.2% (active) | 98.2% (active) | 97.5% (active) | 96.8% (active) | 97.7% (active) | 97.8% (active) |
| O=C(NCCCN1CC2CCCC2C1)C(c1ccccc1)c1ccccc1 (configuration not stated) | -22.9% | -2.55% | -41.8% | -5.3% | -10.7% | -24.3% |
| CC/C(C)=N\NC(N)=O | 6.85% | 6.7% | -29.7% | -16.1% | 0.1% | 6.9% |
| CSc1n[nH]c(NC(=O)c2ccccc2Cl)n1 | -0.9% | 0.45% | 1.5% | -33.2% | -3.1% | 7.95% |
| N#C/C(=C\c1ccc(Cl)cc1)C(=O)c1ccccc1 | 9.4% | 12.8% | 29.8% | 20.9% | 6.95% | 22.7% |
| CCCCCCCCC1CO1 (configuration not stated) | 0.9% | 3.55% | -10.8% | -19.5% | -3.95% | -6.85% |
| CN(C)CCCNC(=O)Nc1ccc(Cl)cc1 | 8.15% | 8.15% | 0.15% | 11.8% | -0.35% | 12.8% |
| CC(C)(C)C(O)CC(O)(C(F)(F)F)C(F)(F)F (configuration not stated) | -2.45% | -21.1% | -12.8% | 19.6% | -5.9% | -1.9% |
| CC(=O)OCc1cc(OC(C)=O)cnc1COC(C)=O | -9.25% | -24.6% | -17.4% | -19.2% | -7.85% | -36.2% |
| CCOC(=O)C(=CNC(=S)c1cccnc1)C(=O)OCC | -23.9% | -37.7% | -20.9% | -7.75% | -10% | -1.5% |
| Cc1ccccc1OCC1COCN(C(C)(C)C)CO1 (configuration not stated) | -13.5% | -2.2% | 4.95% | 7.8% | -20.9% | 19.6% |
| CC(=O)OC1CC(c2ccccc2)N(C)C(c2ccccc2)C1 (configuration not stated) | 6.85% | -8% | 2.55% | -7.9% | -3.15% | 10.6% |
| C=CC(C)(C)/C=C/C=O | -18.8% | -15.1% | -12.1% | 5.65% | 24.6% | -32.1% |
| CC1CC=C(C(O)C(C)C)C1 (configuration not stated) | 0.2% | 6.2% | -2.7% | -11.8% | 4.15% | -0.9% |
| COc1ccc(CCNC(=O)c2cccc(Cl)c2)cc1OC | -7.05% | -28.9% | -23.1% | -44.6% | -22% | -12.2% |
| CCC(O)C(CC)[N+](=O)[O-] (configuration not stated) | -4.45% | -17.4% | -2.75% | 4.05% | -2.8% | 5.5% |
| COC(=O)c1ccc(CSc2ccc(N)cc2)cc1 | 53.1% | 36.2% | 60.6% | 40.1% | 46.1% | 68.5% |
| Cc1cc[n+](CCc2c[nH]c3ccccc23)cc1C | 30.5% | -0.3% | 11.9% | 20.4% | -1.65% | 10.8% |
